# From publication PMC7862700, “An all-to-all approach to the identification of sequence-specific readers for epigenetic DNA modifications on cytosine”
# Legend:
# Assay in all cases: DAPPL (digital affinity profiling via proximity ligation, sequencing); 10 mM Tris-HCl pH 7.5, 50 mM NaCl, 1 mM DTT, 4% glycerol, room temperature, 30 min; GST-TFs on glutathione beads, 16-mer random dsDNA library, 0.1% formaldehyde crosslink after washing; high values mean tight binding
# FLI1 = molecular target: T1, FLI1 (Homo sapiens, UniProt Q01543 1-452); conditions: protein: recombinant; tags: N-terminal GST; dsDNA, one strand shown
# T1 sequence: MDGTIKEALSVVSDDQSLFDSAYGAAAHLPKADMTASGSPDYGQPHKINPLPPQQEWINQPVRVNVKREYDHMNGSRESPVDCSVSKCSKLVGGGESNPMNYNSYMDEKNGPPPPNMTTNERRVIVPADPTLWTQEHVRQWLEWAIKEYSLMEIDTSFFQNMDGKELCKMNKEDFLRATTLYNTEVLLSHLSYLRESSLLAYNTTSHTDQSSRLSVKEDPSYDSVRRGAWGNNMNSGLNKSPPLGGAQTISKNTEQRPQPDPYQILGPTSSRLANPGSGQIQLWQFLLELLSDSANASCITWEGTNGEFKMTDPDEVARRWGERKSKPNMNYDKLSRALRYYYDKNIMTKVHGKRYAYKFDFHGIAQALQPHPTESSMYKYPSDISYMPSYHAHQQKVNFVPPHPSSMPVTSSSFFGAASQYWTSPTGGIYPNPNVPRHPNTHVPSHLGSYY
# In short: (§1)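 A tag-only sample was pooled with DNA-barcoded human transcription factors that had been expressed in yeast as GST fusions and captured on glutathione beads. The pools were incubated for 30 min at room temperature with 200 nmole of a random double-stranded 16-mer DNA library in Tris/NaCl/DTT/glycerol buffer, then washed, crosslinked with 0.1% formaldehyde, proximity-ligated (BsaI/T4 ligase, 1 h, 37 °C), PCR-amplified and sequenced on an Illumina NextSeq500. Binding signal is each hexamer's read frequency for a factor divided by its frequency for the tag-only sample.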
# ELK1 = molecular target: T2, ELK1 (Homo sapiens, UniProt P19419 1-428); conditions: protein: recombinant; tags: N-terminal GST; dsDNA, one strand shown
# T2 sequence: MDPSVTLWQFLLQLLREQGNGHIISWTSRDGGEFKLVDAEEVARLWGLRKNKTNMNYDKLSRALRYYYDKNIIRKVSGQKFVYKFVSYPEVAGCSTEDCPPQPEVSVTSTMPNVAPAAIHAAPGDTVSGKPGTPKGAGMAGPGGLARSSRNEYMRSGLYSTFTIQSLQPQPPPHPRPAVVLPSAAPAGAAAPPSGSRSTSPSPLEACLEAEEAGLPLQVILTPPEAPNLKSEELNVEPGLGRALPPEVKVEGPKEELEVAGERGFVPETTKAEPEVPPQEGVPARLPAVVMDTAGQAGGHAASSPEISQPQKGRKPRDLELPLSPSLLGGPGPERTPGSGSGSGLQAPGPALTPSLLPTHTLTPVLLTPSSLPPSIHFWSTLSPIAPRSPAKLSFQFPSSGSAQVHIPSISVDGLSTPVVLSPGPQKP
# In short: as §1
# GABPA = molecular target: T3, GABPA (Homo sapiens, UniProt Q06546 1-454); conditions: protein: recombinant; tags: N-terminal GST; dsDNA, one strand shown
# T3 sequence: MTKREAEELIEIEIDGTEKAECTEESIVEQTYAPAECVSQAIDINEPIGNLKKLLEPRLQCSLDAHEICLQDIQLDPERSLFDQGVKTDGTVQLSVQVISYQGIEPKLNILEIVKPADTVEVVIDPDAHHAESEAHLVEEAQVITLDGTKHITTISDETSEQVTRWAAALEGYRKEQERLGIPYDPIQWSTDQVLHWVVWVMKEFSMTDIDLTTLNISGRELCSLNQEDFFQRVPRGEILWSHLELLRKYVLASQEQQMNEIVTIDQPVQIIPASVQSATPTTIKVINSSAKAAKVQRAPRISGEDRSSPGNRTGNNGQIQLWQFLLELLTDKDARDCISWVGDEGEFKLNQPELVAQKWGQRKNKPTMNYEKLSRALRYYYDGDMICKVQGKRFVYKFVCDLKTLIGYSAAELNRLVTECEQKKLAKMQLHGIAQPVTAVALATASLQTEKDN
# In short: as §1
# ERG = molecular target: T4, ERG (Homo sapiens, UniProt P11308 1-479); conditions: protein: recombinant; tags: N-terminal GST; dsDNA, one strand shown
# T4 sequence: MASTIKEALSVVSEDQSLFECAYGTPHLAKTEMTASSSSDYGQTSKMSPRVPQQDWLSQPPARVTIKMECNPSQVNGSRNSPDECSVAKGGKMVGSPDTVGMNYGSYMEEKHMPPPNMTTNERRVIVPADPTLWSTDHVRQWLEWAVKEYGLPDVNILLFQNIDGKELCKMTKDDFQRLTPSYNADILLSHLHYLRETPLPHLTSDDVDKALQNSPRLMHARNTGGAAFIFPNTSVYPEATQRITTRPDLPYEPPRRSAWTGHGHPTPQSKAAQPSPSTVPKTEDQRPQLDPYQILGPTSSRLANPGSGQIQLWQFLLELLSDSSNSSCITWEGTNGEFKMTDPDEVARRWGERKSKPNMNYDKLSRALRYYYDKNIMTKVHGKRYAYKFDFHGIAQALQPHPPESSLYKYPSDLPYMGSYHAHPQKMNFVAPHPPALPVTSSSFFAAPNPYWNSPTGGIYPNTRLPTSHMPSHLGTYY
# In short: as §1
# ELF1 = ELF1 (Homo sapiens, UniProt P32519 1-619); conditions: protein: recombinant; tags: N-terminal GST; dsDNA, one strand shown
# In short: as §1
# EHF = molecular target: T5, EHF (Homo sapiens, UniProt Q9NZC4 1-300); conditions: protein: recombinant; tags: N-terminal GST; dsDNA, one strand shown
# T5 sequence: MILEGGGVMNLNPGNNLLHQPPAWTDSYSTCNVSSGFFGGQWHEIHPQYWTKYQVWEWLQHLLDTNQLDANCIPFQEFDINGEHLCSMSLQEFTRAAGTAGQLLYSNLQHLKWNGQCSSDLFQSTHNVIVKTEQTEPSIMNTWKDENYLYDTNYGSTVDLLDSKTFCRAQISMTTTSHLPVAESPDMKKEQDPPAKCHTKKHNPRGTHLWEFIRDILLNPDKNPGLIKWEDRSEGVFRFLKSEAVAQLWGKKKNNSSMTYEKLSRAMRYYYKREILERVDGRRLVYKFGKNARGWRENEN
# In short: as §1
# SPI1 = SPI1 (Homo sapiens, UniProt P17947 1-270); conditions: protein: recombinant; tags: N-terminal GST; dsDNA, one strand shown
# In short: as §1
# SPIB = SPIB (Homo sapiens, UniProt Q01892 1-262); conditions: protein: recombinant; tags: N-terminal GST; dsDNA, one strand shown
# In short: as §1
# ELK3 = molecular target: T6, ELK3 (Homo sapiens, UniProt P41970 1-407); conditions: protein: recombinant; tags: N-terminal GST; dsDNA, one strand shown
# T6 sequence: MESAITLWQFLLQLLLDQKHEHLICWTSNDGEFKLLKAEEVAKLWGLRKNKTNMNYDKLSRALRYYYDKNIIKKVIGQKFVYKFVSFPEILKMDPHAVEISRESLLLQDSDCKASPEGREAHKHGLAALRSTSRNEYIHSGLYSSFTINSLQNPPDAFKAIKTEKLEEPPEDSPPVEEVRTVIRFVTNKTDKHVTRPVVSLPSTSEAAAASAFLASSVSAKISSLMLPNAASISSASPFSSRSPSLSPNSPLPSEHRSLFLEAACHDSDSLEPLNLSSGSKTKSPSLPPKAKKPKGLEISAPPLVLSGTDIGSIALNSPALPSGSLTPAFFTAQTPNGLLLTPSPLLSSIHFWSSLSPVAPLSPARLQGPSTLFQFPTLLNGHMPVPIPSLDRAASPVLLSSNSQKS
# In short: as §1
# FEV = molecular target: T7, FEV (Homo sapiens, UniProt Q99581 1-238); conditions: protein: recombinant; tags: N-terminal GST; dsDNA, one strand shown
# T7 sequence: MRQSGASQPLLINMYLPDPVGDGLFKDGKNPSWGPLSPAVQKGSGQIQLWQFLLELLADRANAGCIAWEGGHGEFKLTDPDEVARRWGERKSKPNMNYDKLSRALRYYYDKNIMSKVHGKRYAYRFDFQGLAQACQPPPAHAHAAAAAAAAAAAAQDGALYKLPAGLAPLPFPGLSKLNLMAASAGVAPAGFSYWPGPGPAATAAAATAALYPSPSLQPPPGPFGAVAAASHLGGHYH
# In short: as §1
# ETV5 = ETV5 (Homo sapiens, UniProt P41161 1-510); conditions: protein: recombinant; tags: N-terminal GST; dsDNA, one strand shown
# In short: as §1
# HSF1 = HSF1 (Homo sapiens, UniProt Q00613 1-529); conditions: protein: recombinant; tags: N-terminal GST; chain copies: 3; dsDNA, one strand shown
# In short: as §1
# SPIC = molecular target: T8, SPIC (Homo sapiens, UniProt Q8N5J4 1-248); conditions: protein: recombinant; tags: N-terminal GST; dsDNA, one strand shown
# T8 sequence: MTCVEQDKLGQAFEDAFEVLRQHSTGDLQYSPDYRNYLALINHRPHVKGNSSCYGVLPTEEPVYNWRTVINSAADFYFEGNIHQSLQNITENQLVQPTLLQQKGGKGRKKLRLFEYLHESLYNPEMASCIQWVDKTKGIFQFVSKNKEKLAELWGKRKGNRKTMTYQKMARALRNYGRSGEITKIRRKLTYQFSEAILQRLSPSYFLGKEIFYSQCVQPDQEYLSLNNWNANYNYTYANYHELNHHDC
# In short: as §1
# ELF4 = ELF4 (Homo sapiens, UniProt Q99607 1-663); conditions: protein: recombinant; tags: N-terminal GST; dsDNA, one strand shown
# In short: as §1
# ELK4 = molecular target: T9, ELK4 (Homo sapiens, UniProt P28324-2 1-405); conditions: protein: recombinant; tags: N-terminal GST; dsDNA, one strand shown
# T9 sequence: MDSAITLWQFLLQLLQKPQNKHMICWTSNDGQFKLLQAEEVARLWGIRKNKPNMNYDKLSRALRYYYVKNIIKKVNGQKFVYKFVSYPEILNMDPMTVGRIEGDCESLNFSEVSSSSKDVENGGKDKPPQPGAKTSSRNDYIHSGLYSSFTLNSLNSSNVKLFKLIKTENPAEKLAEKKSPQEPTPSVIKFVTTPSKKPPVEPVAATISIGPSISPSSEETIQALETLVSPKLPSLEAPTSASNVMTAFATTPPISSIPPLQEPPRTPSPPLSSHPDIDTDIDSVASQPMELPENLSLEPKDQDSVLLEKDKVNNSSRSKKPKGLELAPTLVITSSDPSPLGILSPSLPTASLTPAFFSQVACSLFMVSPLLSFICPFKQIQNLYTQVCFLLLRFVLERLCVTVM
# In short: as §1
# ETV2 = molecular target: T10, ETV2 (Homo sapiens, UniProt O00321 1-342); conditions: protein: recombinant; tags: N-terminal GST; dsDNA, one strand shown
# T10 sequence: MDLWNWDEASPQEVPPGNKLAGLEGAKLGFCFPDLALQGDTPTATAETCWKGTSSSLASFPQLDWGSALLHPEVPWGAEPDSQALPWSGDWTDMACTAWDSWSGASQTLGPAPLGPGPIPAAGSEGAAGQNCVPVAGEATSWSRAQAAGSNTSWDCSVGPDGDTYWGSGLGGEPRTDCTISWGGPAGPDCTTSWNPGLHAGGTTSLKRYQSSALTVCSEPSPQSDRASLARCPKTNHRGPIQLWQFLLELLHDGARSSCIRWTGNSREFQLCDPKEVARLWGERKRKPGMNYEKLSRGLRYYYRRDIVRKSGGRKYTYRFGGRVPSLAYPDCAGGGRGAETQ
# In short: as §1
# ELF3 = molecular target: T11, ELF3 (Homo sapiens, UniProt P78545 1-371); conditions: protein: recombinant; tags: N-terminal GST; dsDNA, one strand shown
# T11 sequence: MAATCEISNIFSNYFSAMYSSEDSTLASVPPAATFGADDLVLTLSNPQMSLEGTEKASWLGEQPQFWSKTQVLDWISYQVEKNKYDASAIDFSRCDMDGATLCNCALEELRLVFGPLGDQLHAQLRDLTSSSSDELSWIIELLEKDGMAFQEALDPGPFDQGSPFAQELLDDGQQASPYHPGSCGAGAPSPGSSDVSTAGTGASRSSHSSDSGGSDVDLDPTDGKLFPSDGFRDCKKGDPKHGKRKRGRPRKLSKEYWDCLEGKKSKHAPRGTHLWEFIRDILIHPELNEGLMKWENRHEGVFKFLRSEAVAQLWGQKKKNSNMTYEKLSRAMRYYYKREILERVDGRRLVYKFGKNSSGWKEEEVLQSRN
# In short: as §1
# CRX = CRX (Homo sapiens, UniProt O43186 1-299); conditions: protein: recombinant; tags: N-terminal GST; dsDNA, one strand shown
# In short: as §1
# ETV1 = ETV1 (Homo sapiens, UniProt P50549 1-477); conditions: protein: recombinant; tags: N-terminal GST; dsDNA, one strand shown
# In short: as §1
# Chain of SPIB (Q01892 whole entry): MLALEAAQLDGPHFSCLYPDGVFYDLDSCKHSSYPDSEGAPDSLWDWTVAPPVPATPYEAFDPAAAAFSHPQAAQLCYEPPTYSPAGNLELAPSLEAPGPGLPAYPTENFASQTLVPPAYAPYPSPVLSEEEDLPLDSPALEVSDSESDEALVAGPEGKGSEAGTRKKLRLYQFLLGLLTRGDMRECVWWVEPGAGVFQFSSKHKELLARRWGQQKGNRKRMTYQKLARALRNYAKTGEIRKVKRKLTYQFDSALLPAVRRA
# Chain of HSF1 (Q00613 whole entry): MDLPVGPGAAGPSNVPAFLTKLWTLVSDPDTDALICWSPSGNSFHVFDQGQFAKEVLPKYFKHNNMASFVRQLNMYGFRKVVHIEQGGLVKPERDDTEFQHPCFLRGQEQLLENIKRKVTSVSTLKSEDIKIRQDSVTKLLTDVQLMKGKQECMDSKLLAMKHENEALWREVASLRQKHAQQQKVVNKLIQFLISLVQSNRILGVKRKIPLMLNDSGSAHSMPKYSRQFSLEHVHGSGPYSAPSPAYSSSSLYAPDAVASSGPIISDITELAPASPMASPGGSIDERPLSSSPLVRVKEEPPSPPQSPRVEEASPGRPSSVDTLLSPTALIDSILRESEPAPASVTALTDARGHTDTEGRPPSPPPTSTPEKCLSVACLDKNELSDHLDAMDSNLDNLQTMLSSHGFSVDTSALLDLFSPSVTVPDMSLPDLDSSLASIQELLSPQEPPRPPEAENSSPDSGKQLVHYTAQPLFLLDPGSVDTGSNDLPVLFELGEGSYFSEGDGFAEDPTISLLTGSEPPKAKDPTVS
# Chain of ETV5 (P41161 whole entry): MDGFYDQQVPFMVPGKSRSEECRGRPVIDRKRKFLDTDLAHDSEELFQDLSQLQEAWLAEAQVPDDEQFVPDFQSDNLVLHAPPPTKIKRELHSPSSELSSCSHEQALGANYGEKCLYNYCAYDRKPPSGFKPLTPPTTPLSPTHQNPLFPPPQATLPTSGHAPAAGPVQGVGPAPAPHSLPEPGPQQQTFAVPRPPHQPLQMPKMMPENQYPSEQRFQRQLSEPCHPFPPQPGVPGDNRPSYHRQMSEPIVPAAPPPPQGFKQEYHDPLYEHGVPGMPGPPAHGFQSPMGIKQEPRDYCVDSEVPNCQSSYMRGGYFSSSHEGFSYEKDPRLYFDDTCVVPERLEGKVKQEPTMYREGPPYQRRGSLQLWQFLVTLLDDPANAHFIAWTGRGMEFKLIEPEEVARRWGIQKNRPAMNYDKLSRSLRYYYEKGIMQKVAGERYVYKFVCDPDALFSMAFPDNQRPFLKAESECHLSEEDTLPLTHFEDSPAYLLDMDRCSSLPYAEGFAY
# Chain of ELF1 (P32519 whole entry): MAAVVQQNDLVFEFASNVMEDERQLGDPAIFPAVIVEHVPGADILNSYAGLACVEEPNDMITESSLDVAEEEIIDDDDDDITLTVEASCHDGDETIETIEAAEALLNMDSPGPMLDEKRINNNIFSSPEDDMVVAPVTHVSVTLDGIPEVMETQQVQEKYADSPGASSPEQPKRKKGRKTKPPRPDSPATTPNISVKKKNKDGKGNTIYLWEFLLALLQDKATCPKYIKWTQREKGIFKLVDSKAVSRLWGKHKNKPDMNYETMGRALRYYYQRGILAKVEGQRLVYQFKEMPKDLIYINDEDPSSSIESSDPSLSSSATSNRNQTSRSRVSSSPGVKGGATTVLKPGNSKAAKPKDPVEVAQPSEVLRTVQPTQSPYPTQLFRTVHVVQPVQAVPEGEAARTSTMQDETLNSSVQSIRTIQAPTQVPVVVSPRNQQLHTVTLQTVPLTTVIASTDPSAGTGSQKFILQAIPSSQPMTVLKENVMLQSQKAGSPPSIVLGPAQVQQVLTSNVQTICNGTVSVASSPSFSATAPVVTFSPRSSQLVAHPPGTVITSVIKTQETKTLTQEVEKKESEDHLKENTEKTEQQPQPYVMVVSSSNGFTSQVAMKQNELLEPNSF
# Chain of CRX (O43186 whole entry): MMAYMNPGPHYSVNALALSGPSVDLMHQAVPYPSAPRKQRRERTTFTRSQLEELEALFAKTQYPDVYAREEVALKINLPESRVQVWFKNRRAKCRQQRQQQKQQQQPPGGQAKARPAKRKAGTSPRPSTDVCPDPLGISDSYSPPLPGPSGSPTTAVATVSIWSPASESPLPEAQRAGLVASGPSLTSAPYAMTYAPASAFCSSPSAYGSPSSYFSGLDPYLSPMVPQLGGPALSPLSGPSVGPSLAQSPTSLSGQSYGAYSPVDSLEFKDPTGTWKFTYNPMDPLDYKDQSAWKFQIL
# Chain of ETV1 (P50549 whole entry): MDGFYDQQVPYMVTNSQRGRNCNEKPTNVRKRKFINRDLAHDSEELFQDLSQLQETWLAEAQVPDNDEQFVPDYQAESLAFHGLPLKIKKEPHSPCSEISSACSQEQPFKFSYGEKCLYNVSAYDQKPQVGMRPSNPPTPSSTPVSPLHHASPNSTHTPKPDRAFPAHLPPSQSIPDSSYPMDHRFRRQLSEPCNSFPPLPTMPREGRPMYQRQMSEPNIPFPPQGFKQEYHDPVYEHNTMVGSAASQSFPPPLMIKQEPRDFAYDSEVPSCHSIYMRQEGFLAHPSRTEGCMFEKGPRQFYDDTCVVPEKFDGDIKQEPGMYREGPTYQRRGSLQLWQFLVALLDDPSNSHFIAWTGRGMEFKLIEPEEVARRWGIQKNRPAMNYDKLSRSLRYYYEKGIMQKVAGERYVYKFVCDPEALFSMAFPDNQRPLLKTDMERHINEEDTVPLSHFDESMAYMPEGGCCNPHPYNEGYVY
# Chain of ELF4 (Q99607 whole entry): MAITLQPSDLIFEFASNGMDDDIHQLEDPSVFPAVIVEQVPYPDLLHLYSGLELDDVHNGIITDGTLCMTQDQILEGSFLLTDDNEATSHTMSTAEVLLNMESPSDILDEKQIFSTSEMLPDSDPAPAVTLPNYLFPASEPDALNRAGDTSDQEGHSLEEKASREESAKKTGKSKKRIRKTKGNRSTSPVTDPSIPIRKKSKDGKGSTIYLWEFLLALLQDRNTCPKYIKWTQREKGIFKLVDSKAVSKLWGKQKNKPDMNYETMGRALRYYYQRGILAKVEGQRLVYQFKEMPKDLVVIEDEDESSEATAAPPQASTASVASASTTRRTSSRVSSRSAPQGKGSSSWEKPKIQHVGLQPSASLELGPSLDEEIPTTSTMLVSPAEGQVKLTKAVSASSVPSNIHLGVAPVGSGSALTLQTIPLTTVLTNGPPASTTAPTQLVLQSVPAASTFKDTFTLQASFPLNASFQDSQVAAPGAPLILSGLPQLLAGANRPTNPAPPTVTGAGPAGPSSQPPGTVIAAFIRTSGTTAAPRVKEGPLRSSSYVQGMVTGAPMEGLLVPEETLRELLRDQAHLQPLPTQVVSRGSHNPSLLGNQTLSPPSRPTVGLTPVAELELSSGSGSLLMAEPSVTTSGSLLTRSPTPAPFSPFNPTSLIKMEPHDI
sequence,measurement,setting,value
AGATCC,binding signal,FLI1,"1.05 fold enrichment (6-mer frequency, TF over GST control)"
same,binding signal,ELK1,"1.12 fold enrichment (6-mer frequency, TF over GST control)"
same,binding signal,GABPA,"1.09 fold enrichment (6-mer frequency, TF over GST control)"
same,binding signal,ERG,"1.15 fold enrichment (6-mer frequency, TF over GST control)"
same,binding signal,ELF1,"1.1 fold enrichment (6-mer frequency, TF over GST control)"
same,binding signal,EHF,"1.12 fold enrichment (6-mer frequency, TF over GST control)"
same,binding signal,SPI1,"1.03 fold enrichment (6-mer frequency, TF over GST control)"
same,binding signal,SPIB,"1.18 fold enrichment (6-mer frequency, TF over GST control)"
same,binding signal,ELK3,"1.1 fold enrichment (6-mer frequency, TF over GST control)"
same,binding signal,FEV,"1.14 fold enrichment (6-mer frequency, TF over GST control)"
same,binding signal,ETV5,"1.14 fold enrichment (6-mer frequency, TF over GST control)"
same,binding signal,HSF1,"1.11 fold enrichment (6-mer frequency, TF over GST control)"
same,binding signal,SPIC,"1.16 fold enrichment (6-mer frequency, TF over GST control)"
same,binding signal,ELF4,"1.14 fold enrichment (6-mer frequency, TF over GST control)"
same,binding signal,ELK4,"1.17 fold enrichment (6-mer frequency, TF over GST control)"
same,binding signal,ETV2,"1.06 fold enrichment (6-mer frequency, TF over GST control)"
same,binding signal,ELF3,"1.06 fold enrichment (6-mer frequency, TF over GST control)"
same,binding signal,CRX,"1.11 fold enrichment (6-mer frequency, TF over GST control)"
same,binding signal,ETV1,"1.14 fold enrichment (6-mer frequency, TF over GST control)"
